Experimental data from PubChem BioAssay AID1159580 (chemical genetic matrix, 2015).
Several values for one entry are separate records, joined by “and”; a condition that tells them apart may be missing. Equal entries are not always repeated. Hit rate of the full screen: of about 5,500 compounds, about 2,000 (36%) were called active. Inconclusive results (about 18%) are left out. No stated cut-off is given here; in the data, active means normalized growth mostly below about 0.91 (no sharp cut-off); inconclusive means no clear call, values can overlap the other calls; inactive means mostly above about 0.92. The list shows a part of the results.

Assay: chemical genetic growth profiling, strain panel (AID 1159580);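 further: tested at 20 µM; growth read once vehicle control cultures reached saturation at 30 °C; 1 = growth at the plate median or of vehicle wells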
Conditions: S. cerevisiae deletion strains, growth OD

Measured: normalized growth

Cc1[nH]c2ccccc2c1CN(C)C
inactive: locus YAL021C, strain ccr4, stronger effect = lower value 1.01 | locus YAL026C, strain drs2, stronger effect = lower value 1.03 | locus YAL030W, strain snc1, stronger effect = lower value 1.02 | locus YBL061C, strain skt5, stronger effect = lower value 1.02 | locus YBR009C, strain hhf1, stronger effect = lower value 1.02 | locus YBR021W, strain FUR4, stronger effect = lower value 0.951 | locus YBR023C, strain chs3, stronger effect = lower value 1.02 | locus YBR171W, strain sec66, stronger effect = lower value 1.02 | locus YBR229C, strain ROT2, stronger effect = lower value 0.998 | locus YBR231C, strain swc5, stronger effect = lower value 1.02 | locus YBR279W, strain paf1, stronger effect = lower value 1.01 | locus YCL011C, strain gbp2, stronger effect = lower value 1.02 | locus YCL016C, strain dcc1, stronger effect = lower value 1.01 | locus YCL029C, strain bik1, stronger effect = lower value 0.986 | locus YCL069W, strain vba3, stronger effect = lower value 1.01 | locus YCR088W, strain abp1, stronger effect = lower value 1.02 | locus YDL005C, strain med2, stronger effect = lower value 1.03 | locus YDL035C, strain GPR1, stronger effect = lower value 1.01 | locus YDL040C, strain nat1, stronger effect = lower value 1.02 | locus YDL074C, strain BRE1, stronger effect = lower value 1 | locus YDL101C, strain DUN1, stronger effect = lower value 1.01 | locus YDL134C, strain PPH21, stronger effect = lower value 1.02 | locus YDL185W, strain tfp1, stronger effect = lower value 1.01 | locus YDL192W, strain arf1, stronger effect = lower value 0.983 | locus YDR001C, strain nth1, stronger effect = lower value 1.01 | locus YDR069C, strain doa4, stronger effect = lower value 1.02 | locus YDR101C, strain arx1, stronger effect = lower value 0.968 | locus YDR137W, strain rgp1, stronger effect = lower value 1.03 | locus YDR150W, strain NUM1, stronger effect = lower value 1.01 | locus YDR159W, strain sac3, stronger effect = lower value 1.05 | locus YDR162C, strain NBP2, stronger effect = lower value 1.07 | locus YDR195W, strain ref2 1.03 | locus YDR297W, strain sur2, stronger effect = lower value 1.02 | locus YDR318W, strain mcm21, stronger effect = lower value 0.995 | locus YDR334W, strain swr1, stronger effect = lower value 1.01 | locus YDR335W, strain msn5, stronger effect = lower value 1.01 | locus YDR388W, stronger effect = lower value 0.993 | locus YDR392W, strain spt3, stronger effect = lower value 1.03 | locus YDR502C, strain sam2, stronger effect = lower value 0.987 | locus YEL003W, strain gim4, stronger effect = lower value 1.01 | locus YEL037C, strain rad23, stronger effect = lower value 1.01 | locus YEL061C, strain CIN8 (second series), stronger effect = lower value 1.03 | locus YEL061C, strain CIN8, stronger effect = lower value 1.02 | locus YER015W, strain faa2, stronger effect = lower value 1.01 | locus YER016W, strain bim1, stronger effect = lower value 1.01 | locus YER110C, stronger effect = lower value 0.984 | locus YER111C, strain swi4, stronger effect = lower value 1.03 | locus YER155C, strain BEM2, stronger effect = lower value 0.983 | locus YER167W, strain BCK2, stronger effect = lower value 1 | locus YFR010W, strain ubp6, stronger effect = lower value 1.01 | locus YGL078C, strain dbp3, stronger effect = lower value 1.01 | locus YGL086W, strain mad1, stronger effect = lower value 0.996 | locus YGL167C, strain pmr1, stronger effect = lower value 1.04 | locus YGL173C, strain kem1, stronger effect = lower value 1.03 | locus YGL227W, strain vid30, stronger effect = lower value 1.01 | locus YGL240W, strain doc1, stronger effect = lower value 1.01 | locus YGL248W, strain PDE1, stronger effect = lower value 1.03 | locus YGL253W, strain hxk2, stronger effect = lower value 1.02 | locus YGR135W, strain pre9, stronger effect = lower value 0.995 | locus YGR229C, strain SMI1, stronger effect = lower value 1.06 | locus YGR252W, strain gcn5, stronger effect = lower value 0.908 | locus YHR013C, strain ard1, stronger effect = lower value 1.03 | locus YHR027C, strain rpn1, stronger effect = lower value 1.03 | locus YHR030C, strain SLT2, stronger effect = lower value 1 and 0.988 | locus YHR079C, strain IRE1 (second series), stronger effect = lower value 0.995 | locus YHR079C, strain IRE1, stronger effect = lower value 0.982 | locus YHR094C, strain hxt1, stronger effect = lower value 0.989 | locus YHR129C, strain ARP1, stronger effect = lower value 1.01 | locus YHR142W, strain chs7, stronger effect = lower value 1.03 | locus YHR200W, strain rpn10, stronger effect = lower value 0.991 | locus YIL066C, strain RNR3, stronger effect = lower value 1.02 | locus YIL073C, strain SPO22, stronger effect = lower value 1.02 | locus YIL125W, strain kgd1, stronger effect = lower value 1.01 | locus YIR030C, strain dcg1, stronger effect = lower value 0.99 | locus YJL092W, strain hpr5, stronger effect = lower value 1.01 | locus YJL095W, strain BCK1 (second series), stronger effect = lower value 1.02 | locus YJL095W, strain BCK1, stronger effect = lower value 1.06 and 0.973 | locus YJL115W, strain asf1, stronger effect = lower value 1.02 | locus YJL129C, strain trk1, stronger effect = lower value 1.03 | locus YJL134W, strain LCB3, stronger effect = lower value 0.994 | locus YJL154C, strain vps35, stronger effect = lower value 1.02 | locus YJL164C, strain tpk1, stronger effect = lower value 1.01 | locus YJL166W, strain qcr8, stronger effect = lower value 1.02 | locus YJL168C, strain set2, stronger effect = lower value 0.993 | locus YJL187C, strain SWE1 (second series), stronger effect = lower value 1.01 | locus YJL187C, strain SWE1, stronger effect = lower value 1.02 | locus YJR043C, strain POL32, stronger effect = lower value 0.995 | locus YJR066W, strain TOR1, stronger effect = lower value 0.906
